Our source for the B-score values is PubChem BioAssay AID2642 (Johns Hopkins Ion Channel Center, 2010).

Among all 310,000 compounds or so, about 3,900 (1.3%) were called active. The sample holds actives, similar compounds and a random draw of the others, so the mix is not that of the screen.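 The calls were made as follows: active = compounds whose thallium flux B-score, printed positive for inhibition, exceeds three library SD while starting fluorescence stays within three; inactive = the rest.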

The target in the experiment is Potassium voltage-gated channel subfamily KQT member 1 (Homo sapiens) (UniProt P51787). The experiment in a line: inhibitors of human KCNQ1 channel, primary screen, cell-based, thallium flux, high-throughput (AID 2642).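 Also: channel opened by potassium depolarization with thallium stimulus after 20 min compound exposure.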 The conditions noted are these: CHO-K1 KCNQ1, FluxOR thallium flux fluorescence, at 10 µM; stronger effect = higher value.
Sequence of Potassium voltage-gated channel subfamily KQT member 1 (Homo sapiens) (P51787 whole entry, looked up): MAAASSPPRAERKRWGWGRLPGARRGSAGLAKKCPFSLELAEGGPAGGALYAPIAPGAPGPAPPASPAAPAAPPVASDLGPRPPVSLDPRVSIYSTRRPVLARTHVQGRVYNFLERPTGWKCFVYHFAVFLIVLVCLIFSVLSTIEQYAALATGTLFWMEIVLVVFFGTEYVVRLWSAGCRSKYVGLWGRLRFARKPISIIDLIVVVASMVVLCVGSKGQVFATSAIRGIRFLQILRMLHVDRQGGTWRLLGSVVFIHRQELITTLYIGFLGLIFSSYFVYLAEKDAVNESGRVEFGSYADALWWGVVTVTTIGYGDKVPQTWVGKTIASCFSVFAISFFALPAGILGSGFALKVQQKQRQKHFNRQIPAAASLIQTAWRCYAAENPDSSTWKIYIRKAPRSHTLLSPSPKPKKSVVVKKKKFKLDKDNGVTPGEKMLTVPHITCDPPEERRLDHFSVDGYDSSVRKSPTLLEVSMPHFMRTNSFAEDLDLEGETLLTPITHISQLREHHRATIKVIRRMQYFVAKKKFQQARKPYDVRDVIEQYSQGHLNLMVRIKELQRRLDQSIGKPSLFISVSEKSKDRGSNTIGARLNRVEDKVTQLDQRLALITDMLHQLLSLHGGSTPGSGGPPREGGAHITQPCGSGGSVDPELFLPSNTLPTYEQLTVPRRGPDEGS
For the compound `CCOC(=O)Cn1c(=O)n(Cc2ccc(OC)cc2)c(=O)c2cccnc21`, the B-score result was “inactive”.

Turning to `COc1ccc(OC)c(S(=O)(=O)NCCC(C)C)c1`, the B-score entry was “inactive”.

Regarding `COc1cccc(/C=N/NC(=O)c2[nH]nc3c2CCc2ccccc2-3)c1O`, the B-score entry was “inactive”.

In the case of `Cc1nnc(SC(C(=O)c2ccccc2)c2ccccc2)[nH]c1=O` (configuration not stated), the B-score result was “inactive”.

In the case of `COc1ccc(OC)c(C(=O)NC(CC(N)=O)c2ccc(N3CCC(N4CCCCC4)CC3)c([N+](=O)[O-])c2)c1` (configuration not stated), the B-score result is “inactive”.

On to `O=C(Nc1cccc(Br)c1)c1ccc2snnc2c1`, for which the B-score result was “inactive”.

`COc1ccc(OC)c(Nc2nc3ccccc3n3cnnc23)c1`: the B-score entry was “inactive”.

Consider `Oc1ccc2ccc3cccc[n+]3c2c1`, for which the B-score was 30 (active).

With `COc1ccc(Cl)cc1NC(=O)C(C)N1CCc2ccccc21` (configuration not stated), the B-score was 7 (active).

Regarding `CCN1CC=C2C(C#N)=C(N)C(C#N)(C#N)[C@H](c3ccoc3)[C@H]2C1`, the B-score result is “inactive”.

On to `CCC[C@@H]1C[C@@]1(CCC)[C@@H](NC(=O)c1ccccc1)c1ccc(C(=O)OC)cc1`, for which the B-score is 12 (active).

With `CCc1nnc(NC(=O)CSc2nnc(-c3ccncc3)n2Cc2ccccc2)s1`, the B-score result is “inactive”.

As for `CC(C)(CCl)C(=O)Nc1ccc(Sc2ccc(F)cc2)cc1`, the B-score is 9 (active).

Take `CC(=O)Nc1cccc(NC(=O)c2ccc3c(c2)CCN3S(C)(=O)=O)c1`: the B-score entry was “inactive”.

Take `Cc1c(C(=O)NCCCc2ccccc2)cccc1[N+](=O)[O-]`: the B-score entry is “inactive”.

In the case of `COc1c(N2CCN(C(=S)Nc3ccccc3F)C(C)C2)c(F)cc2c(=O)c(C(=O)O)cn(C3CC3)c12` (configuration not stated), the B-score entry was “inactive”.

`O=C(CCCN1C(=O)/C(=C\c2ccccc2)SC1=S)Nc1ccccc1O`: the B-score result is “inactive”.

As for `CCc1ccc2c(c1)C1(NN=C(c3ccccc3)S1)C(=O)N2` (configuration not stated), the B-score was 11 (active).

As to `CCc1noc(C)c1C(=O)Nc1nc2ccc(OC)cc2s1`, the B-score result was “inactive”.

`CC(C)CCN1C(=O)c2ccc(C(=O)Nc3cccc(S(N)(=O)=O)c3)cc2C1=O`: the B-score entry is “inactive”.

Turning to `Cc1ccc(NC(=O)CC(=O)Nc2ccc(C)cc2)cc1`, the B-score result is “inactive”.

Consider `C=CCSc1nsc(NC(=O)Nc2cccc(C(C)=O)c2)n1`, for which the B-score is 12 (active).

For the compound `CCC(C(=O)OCC(=O)Nc1ccc(C(=O)Nc2ccc(OC)cc2)cc1)c1ccccc1` (configuration not stated), the B-score result was “inactive”.

As for `Cc1cccc(N2CCN(C(=O)c3cc4c(=O)[nH]c5ccccc5c4n3C)CC2)c1C`, the B-score result is “inactive”.

Take `Cc1cc(C(=O)NC2CCCc3c2cnn3-c2cccc(C)c2C)c(C)o1` (configuration not stated): the B-score entry is “inactive”.

As to `CCOc1ccc(CN2CCCN(C)CC2)cc1`, the B-score entry is “inactive”.

For `CN1CCN(C(CNS(=O)(=O)c2cccs2)c2cccnc2)CC1` (configuration not stated), the B-score result was “inactive”.

`O=C(CSc1ncn[nH]1)N/N=C/c1ccc(F)cc1`: the B-score entry was “inactive”.

With `Cc1cc(=O)oc2c3c(cc(OCC(=O)NCCC(=O)N[C@@H](C)C(=O)O)c12)OC(C)(C)CC3`, the B-score result was “inactive”.

Regarding `N#Cc1c(-c2ccccc2)nc(SCc2cccc(C(F)(F)F)c2)[nH]c1=O`, the B-score is 8 (active).

As to `COc1ccc2[nH]c(=O)c(C3c4cc(OC)c(OC)cc4CCN3C(=O)c3ccco3)cc2c1` (configuration not stated), the B-score entry was “inactive”.

In the case of `COc1cccc(OCC(O)CNC(=O)c2oc3c(C)c(C)ccc3c2C)c1` (configuration not stated), the B-score entry is “inactive”.

On to `OCC1(Cc2ccccc2C(F)(F)F)CCN(Cc2cccc3cnccc23)CC1`, for which the B-score entry is “inactive”.

For the compound `COc1ccc(/C=C2/SC(=O)N(CCCCCC(=O)Nc3ccccc3C(=O)O)C2=S)cc1`, the B-score is 6 (active).

For the compound `CCSc1nsc(NC(=O)Nc2ccccc2OC)n1`, the B-score result was “inactive”.

`CCOC(=O)N1CCN(C(=O)C2CCN(c3ncnc4c3sc3cccc(F)c34)CC2)CC1`: the B-score is 6 (active).

`CCCC(NS(=O)(=O)c1ccc(OC)cc1)C(=O)O` (configuration not stated): the B-score result is “inactive”.

With `CCc1ccc(-c2nn(-c3ccccc3)cc2CSC(=N)N)cc1`, the B-score is 14 (active).

For `O=C(/C=C/c1ccc(F)cc1)Nc1cccc(S(=O)(=O)Nc2cccc(C(F)(F)F)c2)c1`, the B-score result was “inactive”.

As for `COc1cc(OC)cc(C(=O)NC(=S)N2CCN(c3ccc(C(F)(F)F)cc3[N+](=O)[O-])CC2)c1`, the B-score result was “inactive”.

In the case of `O=C(CN1C(=O)c2ccccc2C1=O)NCc1ccc(C(=O)O)cc1`, the B-score entry was “inactive”.

With `CC(NC(=O)c1cc(=O)[nH]c2ccccc12)c1ccc(F)cc1F` (configuration not stated), the B-score entry was “inactive”.

As for `Cc1cc(C=O)c(C)n1-c1ccc(NC2CCCCC2)c([N+](=O)[O-])c1`, the B-score is 14 (active).

In the case of `Cc1csc(NC(=O)C2=COCCO2)n1`, the B-score entry was “inactive”.

For the compound `CCOc1cc(NC(=S)NCCCN(C)C)c(OCC)cc1NC(=O)C1CC1`, the B-score entry was “inactive”.

As to `Cc1cccc(CSc2nnc(NC(=O)CSc3nnc(C)s3)s2)c1`, the B-score result is “inactive”.

As for `CNC(=O)C1CC(=O)N(Cc2ccc3c(c2)OCO3)C(=Nc2ccc(F)cc2)S1` (configuration not stated), the B-score result was “inactive”.

Turning to `C=CCn1c(SCC(N)=O)nnc1-c1cc2c(s1)CCC(CC)C2` (configuration not stated), the B-score result was “inactive”.

`COc1ccc(CCNCC(O)Cn2ccc3ccccc32)cc1OC` (configuration not stated): the B-score result is “inactive”.

For `COc1ccc(OCCNS(=O)(=O)Cc2ccccc2)cc1`, the B-score entry is “inactive”.

`COc1ccc(C2CC(c3cccs3)=NN2c2ccc(F)cc2)cc1OC` (configuration not stated): the B-score result is “inactive”.

As to `Cc1cccc[n+]1CC(=O)c1ccccc1`, the B-score result was “inactive”.

With `CC(C)CCNC(=O)Cn1c(=O)oc2cc(S(=O)(=O)N3CC(C)CC(C)C3)ccc21` (configuration not stated), the B-score result is “inactive”.

On to `COc1ccc(CCNc2cc(N3CCN(C(=O)c4ccccc4OC)CC3)ccc2[N+](=O)[O-])cc1OC`, for which the B-score result is “inactive”.

For `COc1ccc(C2=NOC(Cn3nc(C(=O)NCc4ccc5c(c4)OCO5)cc3-c3ccccc3)C2)cc1` (configuration not stated), the B-score entry was “inactive”.

For the compound `O=C1CCC(=O)N1c1ccc(NCCc2ccccc2F)c([N+](=O)[O-])c1`, the B-score entry was “inactive”.

As to `CC(C)N(C(=O)Cn1cc(S(=O)(=O)CC(=O)N2CCOCC2)c2ccccc21)C(C)C`, the B-score entry was “inactive”.

For `COc1ccc(N(CC(=O)Nc2ccc(F)c(F)c2)S(=O)(=O)c2c(C)[nH]c(=O)[nH]c2=O)cc1`, the B-score entry was “inactive”.

For `COc1ccc(C(CNC(=O)c2cccc(NS(=O)(=O)c3ccc(C)c(F)c3)c2)N2CCCC2)cc1` (configuration not stated), the B-score is 8 (active).

On to `O=C(COC(=O)c1cccs1)NCc1cccs1`, for which the B-score result was “inactive”.

In the case of `Cc1nn(CC(=O)NCCc2ccccc2)c(=O)c2cc3occc3n12`, the B-score result was “inactive”.

With `CC(C)(C)NS(=O)(=O)CC12CCC(CC1=O)C2(C)C` (configuration not stated), the B-score entry is “inactive”.

For `CCOC(=O)N1CCN(C(=O)c2ccc(S(=O)(=O)Nc3cccc(C(F)(F)F)c3)cc2)CC1`, the B-score entry was “inactive”.

Regarding `N#Cc1cccc(CN2CCC(=O)N(CCO)CC2)c1`, the B-score result is “inactive”.

On to `CCOC(=O)N1CCN(C(=O)c2cc3c(-c4ccc(Cl)cc4)nn(C)c3s2)CC1`, for which the B-score result is “inactive”.

Regarding `NC(=O)C1CCN(C(=O)CC2C(=O)NCCN2Cc2cccc(Oc3ccccc3)c2)CC1` (configuration not stated), the B-score entry was “inactive”.

With `CC1CCC(NC(=O)C2c3ccccc3C(=O)N2Cc2ccc3c(c2)OCO3)CC1` (configuration not stated), the B-score entry was “inactive”.

As for `Cc1ccccc1NC(=O)NCc1ccco1`, the B-score entry was “inactive”.

For the compound `Cc1ccc(SCC(=O)NC(=O)NCc2ccco2)c(C)c1`, the B-score entry is “inactive”.

Regarding `Fc1ccc(N2N=C(c3cccs3)CC2c2ccco2)c(F)c1` (configuration not stated), the B-score was 6 (active).

Regarding `CC(C)C(=O)Nc1ccc2c(c1)oc1ccccc12`, the B-score result was “inactive”.

`c1ccc2sc(NN=C3CCCC3)nc2c1`: the B-score entry was “inactive”.

Consider `CS(=O)(=O)c1ccc(Cl)c(NC(=O)COC(=O)c2cccc(S(=O)(=O)N3CCCC3)c2)c1`, for which the B-score entry was “inactive”.

For the compound `NS(=O)(=O)c1ccc(NC(=S)NC(=O)c2cccc(Br)c2)cc1`, the B-score entry is “inactive”.

`COc1ccc(CNC(=O)c2c[nH]c3c(OC)cc(OC)cc3c2=O)cc1`: the B-score result is “inactive”.

`O=c1cc(O)nc(SCc2ccccc2Cl)[nH]1`: the B-score entry is “inactive”.

Regarding `Brc1ccc(C2CC(c3ccccc3)=Nc3ccccc3N2)cc1` (configuration not stated), the B-score was 10 (active).

Consider `O=S(=O)(c1ccccc1)N1CCc2ccccc21`, for which the B-score result was “inactive”.

In the case of `COc1cc(NC(=S)NCc2ccco2)c(OC)cc1Cl`, the B-score entry was “inactive”.

As to `S=C(NCC1CCCO1)N1CCN(c2ccc(Cl)c(Cl)c2)CC1` (configuration not stated), the B-score was 7 (active).

Turning to `COc1ccc(NC(=O)CNC(=O)Cn2ccc3ccccc3c2=O)c(OC)c1`, the B-score entry is “inactive”.

For `O=C(CCNC(=O)c1ccc(Br)cc1)NCCCc1ccccc1`, the B-score result is “inactive”.

With `NC(=O)C1CCN(C(=O)c2ccc3c(=O)n(Cc4cccc(Br)c4)c(=S)[nH]c3c2)CC1`, the B-score result was “inactive”.

Take `CCC1Sc2ccc(S(=O)(=O)CCC(=O)NCc3cccs3)cc2NC1=O` (configuration not stated): the B-score result is “inactive”.

For `COc1ccc(C(=O)C2CCCN(Cc3cccn3-c3ccccn3)C2)c(C)c1` (configuration not stated), the B-score is 9 (active).

As for `COc1ccc(-c2nc(N)ncc2-c2ccc(Cl)cc2)c(O)c1`, the B-score entry was “inactive”.

For `CCc1noc(C)c1C(=O)Oc1ccc(N(C)S(=O)(=O)c2ccc(C)c(C)c2)cc1`, the B-score is 9 (active).

Regarding `O=C(c1ccncc1)N1CCN(S(=O)(=O)c2cc(C(F)(F)F)cc(C(F)(F)F)c2)CC1`, the B-score was 6 (active).

`CCOC(=O)C(C)n1cnc2scc(-c3ccc(C)c(C)c3)c2c1=O` (configuration not stated): the B-score is 6 (active).

Take `Nc1cc(OC(=O)c2ccccc2Br)nn1S(=O)(=O)c1ccccc1`: the B-score result was “inactive”.

On to `Cc1ccc(S(=O)(=O)N2CCN(CC(=O)N/N=C/c3ccc(Br)s3)CC2)cc1`, for which the B-score entry is “inactive”.

Regarding `Cc1ccc(C(=O)OCC(=O)NC(=O)Cc2ccccc2)c(O)c1`, the B-score result was “inactive”.

For `CCCN(CCC)c1nc2c(C)cccn2c(=O)c1/C=C1/SC(=S)N(Cc2ccco2)C1=O`, the B-score was 14 (active).

For `Cc1cccc(NC(=O)c2sc(-c3ccccc3)nc2-c2ccc([N+](=O)[O-])cc2)c1`, the B-score is 6 (active).

Regarding `Cc1c(Br)c([N+](=O)[O-])nn1C(C)C(=O)Nc1nccs1` (configuration not stated), the B-score entry is “inactive”.

For the compound `S=C(NCc1ccco1)Nc1ccc2c(c1)OCCO2`, the B-score result was “inactive”.

Take `COc1ccc(/C=C(\C#N)c2c[nH]c3ccccc23)cc1`: the B-score entry is “inactive”.

On to `Cc1c(Cl)cccc1NC(=O)[C@@]1(CC(=O)O)CC(/C=C/c2ccccc2)=NO1`, for which the B-score entry was “inactive”.

On to `Cc1cc(C)n(-c2nnc(C)n2NC(=O)c2cccc(Cl)c2)n1`, for which the B-score entry was “inactive”.

Regarding `CCS(=O)(=O)C1=NSC2=NC(=O)/C(=C\c3ccc(OS(=O)(=O)c4ccccc4)cc3)C(=N)N21`, the B-score result is “inactive”.

For the compound `O=C(N/N=C/c1cc([N+](=O)[O-])ccc1O)/C(=C\c1cccs1)NC(=O)c1ccccc1`, the B-score entry was “inactive”.

For the compound `COc1ccc(-n2c(C)cc(C(=O)COC(=O)c3cc(OC)c(OC)cc3NC(=O)c3cccs3)c2C)cc1`, the B-score result is “inactive”.
